Screens deposited in PubChem by several laboratories.
Hits are enriched below; roughly 7.2% of the tested compounds scored in any of these assays.
VLA-4 inh – inhibition in a human VLA-4 binding assay; P13612; VLA-4 expressing cells, ligand binding flow cytometry; inhibition, % (about 7 µM as worked out from the volumes in the protocol); hit rate 0.2% among 330,000; AID 2557; in the data active means inhibition above about 50%
Target sequence (P13612 whole entry, looked up): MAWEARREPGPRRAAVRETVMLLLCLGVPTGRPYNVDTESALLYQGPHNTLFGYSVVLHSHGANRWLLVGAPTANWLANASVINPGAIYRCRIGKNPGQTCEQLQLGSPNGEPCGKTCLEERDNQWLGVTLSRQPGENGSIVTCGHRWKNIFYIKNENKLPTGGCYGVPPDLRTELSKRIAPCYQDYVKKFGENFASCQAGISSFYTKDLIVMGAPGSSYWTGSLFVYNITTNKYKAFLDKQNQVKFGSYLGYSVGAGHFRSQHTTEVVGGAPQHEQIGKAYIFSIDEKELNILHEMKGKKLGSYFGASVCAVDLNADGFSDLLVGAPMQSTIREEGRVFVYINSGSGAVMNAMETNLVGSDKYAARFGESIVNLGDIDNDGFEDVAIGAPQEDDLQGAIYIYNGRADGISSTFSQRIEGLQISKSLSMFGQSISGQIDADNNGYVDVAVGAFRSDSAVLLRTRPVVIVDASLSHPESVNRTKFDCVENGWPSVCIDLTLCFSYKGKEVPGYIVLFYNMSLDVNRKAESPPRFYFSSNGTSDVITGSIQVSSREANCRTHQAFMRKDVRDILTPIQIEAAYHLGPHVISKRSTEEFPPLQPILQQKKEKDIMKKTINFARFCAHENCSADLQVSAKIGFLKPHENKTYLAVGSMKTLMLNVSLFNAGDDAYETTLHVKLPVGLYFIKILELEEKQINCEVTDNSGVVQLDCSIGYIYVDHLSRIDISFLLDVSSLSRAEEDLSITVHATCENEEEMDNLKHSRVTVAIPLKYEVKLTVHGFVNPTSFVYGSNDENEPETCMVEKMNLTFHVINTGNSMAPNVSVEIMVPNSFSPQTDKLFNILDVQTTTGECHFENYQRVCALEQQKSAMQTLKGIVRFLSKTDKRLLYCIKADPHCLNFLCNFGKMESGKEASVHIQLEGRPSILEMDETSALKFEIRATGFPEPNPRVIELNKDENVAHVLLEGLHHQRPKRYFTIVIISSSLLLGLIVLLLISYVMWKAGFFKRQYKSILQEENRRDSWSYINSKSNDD
AHR act – activators of human aryl hydrocarbon receptor; P35869; activation, % at 5 µM; hit rate 2.5% among 320,000; AID 2796; AHR-responsive luciferase reporter cells, luminescence; in the data active means activation above about 47%;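 further: 0% = vehicle wells and 100% = reference agonist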
Efflux pump inh – inhibitors of Candida antifungal efflux pumps expressed in yeast; S. cerevisiae Candida pump triplex, Nile Red efflux; inhibition, % at 10 µM; hit rate 0.44% among 330,000;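 active means plate passing quality check with inhibition over a set limit, or well fluorescence over plate mean plus 4 SD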;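 further: Nile Red retained in pooled yeast measured as flow cytometry median fluorescence; 0% = buffer negative control and 100% = Enniatin B positive control; higher means more Nile Red kept so more efflux inhibition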
Mot1-301 SUMO – SUMOylation pathway inhibition by Mot1-301 growth rescue. S. cerevisiae Mot1-301 growth rescue, ATP luminescence, 38.5C; percent above DMSO median, 100 means doubled. growth rescue, % at 18.8 µM. hit rate 1% among 320,000;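 active means every valid replicate shows activation above 250% relative to neutral control wells; inactive means the rest, any valid replicate at or below 250%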;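 further: OY570 slx delta 5 strain wells were the positive control but not used for scaling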
ALR H2O2 inh – blocks human ALR sulfhydryl oxidase activity; P55789; purified ALR, DTT oxidation, H2O2 HRP-luminol luminescence; inhibition, % (test concentration not listed); hit rate 3.8% among 290,000; AID 485317;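 active means mean replicate inhibition above about 79%, with every replicate also reaching it, limit read from the data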
A1 inh – inhibitors of the anti-apoptotic protein A1, read as caspase activation. hit rate 0.066% among 330,000. MEF A1-2A-BIM cells, Caspase-Glo 3/7 luminescence, 3 h; percent of clofoctol response, vehicle zero. caspase activation, % (concentration not given with the values);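 active means over half of replicate activation scores above 10%, or exactly half above 10 with the replicate mean above 10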
Numbers without * were called inactive.

For CC(C)c1ccc(Nc2nc(Cl)nc(NCCO)n2)cc1 the results were VLA-4 inh 9.5, AHR act 23.1, Efflux pump inh 0.0, Mot1-301 SUMO -4.2, ALR H2O2 inh 97.4* and A1 inh 1.0.
Cc1nn(CCc2n[nH]c(=S)n2C)c(C)c1Br was read as VLA-4 inh -4.4, AHR act -0.7, Efflux pump inh -0.1, Mot1-301 SUMO 0.0, ALR H2O2 inh 93.8* and A1 inh 0.4.
For C#CCNc1cc(C)nc2ncnn12 the results were VLA-4 inh -6.3, AHR act 1.0, Efflux pump inh -0.1, Mot1-301 SUMO -2.7, ALR H2O2 inh -1.1 and A1 inh -0.4.
Screening CCC(C(=O)N1CCCCCC1)n1nc(C)n2c(cc3occc32)c1=O (centres undefined) returned VLA-4 inh -2.6, AHR act 0.5, Efflux pump inh -0.2, Mot1-301 SUMO 86.6, ALR H2O2 inh -3.9 and A1 inh 0.8.
`O=[N+]([O-])c1ccccc1/C=C/c1ccc2ccccc2n1` gave VLA-4 inh -9.8, AHR act 74.7*, Efflux pump inh -0.2, Mot1-301 SUMO -1.4, ALR H2O2 inh 6.9 and A1 inh -6.5.
COc1ccc(Nc2nc(OC)nc(N3CCOCC3)n2)cc1 was read as VLA-4 inh 5.5, AHR act 51.3*, Efflux pump inh 0.0, Mot1-301 SUMO 265.7, ALR H2O2 inh -3.1 and A1 inh -0.1.
For S=P(N1CC1)(N1CC1)N1CC1 the results were VLA-4 inh 17.0, AHR act -1.9, Efflux pump inh -0.1, Mot1-301 SUMO -2.6, ALR H2O2 inh 3.2 and A1 inh -0.6.
`Cc1ccc(NC(=O)COC(=O)CSC(=S)N2CCOCC2)cc1C` gave VLA-4 inh 2.7, AHR act 3.5, Efflux pump inh 0.1, Mot1-301 SUMO -3.8 and A1 inh 0.0.
`COc1ccc(N(CC(=O)Nc2ccccc2C(F)(F)F)C2=NC3CS(=O)(=O)CC3S2)cc1` (centres undefined) gave VLA-4 inh 19.4, AHR act -0.3, Efflux pump inh 0.2, Mot1-301 SUMO 200.4, ALR H2O2 inh 97.2* and A1 inh 0.2.
For Cc1ccc(NC(=O)c2cccc(-n3cnnn3)c2)cc1Cl the results were VLA-4 inh 15.6, AHR act 56.2*, Efflux pump inh 0.2, Mot1-301 SUMO -1.4 and A1 inh 0.2.
Screening COc1ccc(-n2c(SCC(=O)NCC3CCCO3)nc3n[nH]c(C)c3c2=N)cc1 (centres undefined) returned VLA-4 inh 5.0, AHR act 10.7, Efflux pump inh 0.3, Mot1-301 SUMO -6.6, ALR H2O2 inh -9.7 and A1 inh 0.1.
Screening COc1ccc(C(=O)NCCNc2nc3cc(C)c(C)cc3cc2C)cc1 returned VLA-4 inh -13.4, AHR act 62.7*, Efflux pump inh 0.3, Mot1-301 SUMO 6.9, ALR H2O2 inh -18.2 and A1 inh 0.2.
Oc1csc(Cc2nc(-c3ccccc3F)cs2)n1 was read as VLA-4 inh 1.8, AHR act 7.5, Efflux pump inh 0.0, Mot1-301 SUMO -23.8, ALR H2O2 inh -21.7 and A1 inh 0.0.
Screening COc1cc(/C=N/NC(=O)CCn2c3ccccc3c3ccccc32)cc(OC)c1OC returned VLA-4 inh 9.4, AHR act 13.2, Efflux pump inh 0.1, Mot1-301 SUMO 2.3, ALR H2O2 inh -5.4 and A1 inh -0.5.
C[C@@]12C(=O)Nc3ccc(Cl)cc3C(=O)N1[C@H]1c3ccccc3OC[C@@H]1[C@@H]2c1ccccc1 was read as VLA-4 inh -2.4, AHR act 11.0, Efflux pump inh -0.1, Mot1-301 SUMO 543.4*, ALR H2O2 inh 5.6 and A1 inh 0.2.
Screening CCN(CC)S(=O)(=O)c1cc(NC(=O)CSc2nc3c(cc2C#N)C(=O)CC(C)(C)C3)ccc1C returned VLA-4 inh 16.1, AHR act -1.7, Efflux pump inh 0.1, Mot1-301 SUMO -30.3, ALR H2O2 inh 98.7* and A1 inh -0.2.
`Cc1cc(N/N=C/c2ccccc2Br)nc2ccccc12` gave VLA-4 inh -7.6, AHR act 52.2*, Efflux pump inh 0.1, Mot1-301 SUMO -3.6, ALR H2O2 inh -21.3 and A1 inh 0.1.
Screening Cc1cc(C(=O)N/N=C/c2cc(Br)cc(Br)c2OC(=O)c2ccccc2)n[nH]1 returned VLA-4 inh 0.5, AHR act 10.9, Efflux pump inh 0.0, Mot1-301 SUMO 14.5, ALR H2O2 inh -3.2 and A1 inh 0.4.
Screening COC(=O)c1ccc([C@H]2CC(=O)O2)cc1 returned VLA-4 inh 3.8, AHR act 0.7, Efflux pump inh 0.0, Mot1-301 SUMO 21.7, ALR H2O2 inh 4.8 and A1 inh 1.3.
`CCn1c(=O)cc(SCC(=O)NCc2ccc(C)o2)c2ccccc21` gave VLA-4 inh -0.3, AHR act 2.8, Efflux pump inh -0.1, Mot1-301 SUMO 11.0, ALR H2O2 inh 97.8* and A1 inh -0.3.
CCc1nnc2n1N=C(c1ccccc1)CS2 was read as VLA-4 inh 8.3, AHR act 0.8, Efflux pump inh -0.1, Mot1-301 SUMO -41.3, ALR H2O2 inh -20.6 and A1 inh 0.2.
Cc1ccc(C(=O)N/C(=C/c2ccc(N(C)C)cc2)C(=O)NCC2CCCO2)cc1 (centres undefined) was read as VLA-4 inh -0.6, AHR act 9.0, Efflux pump inh -0.3, Mot1-301 SUMO -4.7, ALR H2O2 inh 86.8* and A1 inh -0.1.
For CNC(=O)c1csc(-c2ccncc2)n1 the results were VLA-4 inh -7.7, AHR act 1.0, Efflux pump inh 0.0, Mot1-301 SUMO 13.3, ALR H2O2 inh -7.9 and A1 inh 1.5.
Screening Nc1ccccc1Oc1ncc(C(F)(F)F)cc1Cl returned VLA-4 inh 9.0, AHR act 0.9, Efflux pump inh -0.1, Mot1-301 SUMO 274.8*, ALR H2O2 inh -2.2 and A1 inh 1.6.
Screening CC(C)C(NC(=O)c1ccccc1NC(=O)c1ccccc1)C(=O)NNC(=O)c1ccncc1 (centres undefined) returned VLA-4 inh 4.8, AHR act 7.7, Efflux pump inh 0.1, Mot1-301 SUMO 4.8, ALR H2O2 inh -3.9 and A1 inh 0.5.
For O=C(Nc1cccc(-c2nc3ccccc3[nH]2)c1)c1ccco1 the results were VLA-4 inh -1.2, AHR act 51.4*, Efflux pump inh -0.2, Mot1-301 SUMO -1.2, ALR H2O2 inh -3.4 and A1 inh 0.3.
Screening COc1cc(OC)cc(C(=O)Nc2nc3ccc(S(C)(=O)=O)cc3s2)c1 returned VLA-4 inh -3.7, AHR act 49.0*, Efflux pump inh -0.4, Mot1-301 SUMO -8.6, ALR H2O2 inh 5.1 and A1 inh -6.5.
